Experimental data taken from PubChem BioAssay (NCATS).
“And” between values parts separate entries of the source, which are not always exact repeats. Equal entries are not always repeated. Results filed as inconclusive are left out. Entries that show only a call come without a potency. Values without a mark were called inactive. The source made the active and inactive calls. Calls follow the shape of the dose curve; as a rule, active = well fitted inhibition curve with a large enough effect; inconclusive = small, poorly fitted or top-dose-only effect; inactive = flat fitted curve, though single readings scatter.

Tested on: NIH3T3
Test: Cytotoxic Profiling of Annotated Libraries Using Quantitative High-Throughput Screening (AID 1296008)
Conditions: Five cell lines viability, CellTiter-Glo ATP luminescence, 48-72 h; max response: hits give low values
Method in brief: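 Compounds were pin-transferred onto cells and incubated 48 or 72 hr at 37 degree Celsius, 95% humidity. CellTiter-Glo was added, plates sat 10 min at room temperature, then ATP-coupled luminescence was imaged as the viability read-out.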
Also: nearly all actives have a fitted effect of over 60% in size.
Potency is read from the fitted curve at half-maximal effect.

Structure (SMILES)	Potency	max response	outcome
N#CC1(c2cccc(C(=O)Nc3cc(Oc4ccc5nc(NC(=O)C6CC6)sc5n4)ccc3F)c2Cl)CC1	3.32 µM (active) and 3.26 µM (active)	–	–
CN1CC(=O)NC1=NC(=O)Nc1cccc(Cl)c1	–	-5.12%	–
CCCCCOC(=O)Nc1nc(=O)n([C@@H]2O[C@H](C)[C@@H](O)C2O)cc1F (some centres undefined)	–	2.26%	–
O=C1Nc2ccc(I)cc2C1=Cc1cc(Br)c(O)c(Br)c1	–	-9.84%	–
O=S(=O)(O)c1ccc2cc(N=Nc3cc(S(=O)(=O)O)c4cccnc4c3O)ccc2c1	–	-3.13% and 2.59%	–
CCN(CCO)CCCOc1ccc2c(Nc3cc(CC(=O)Nc4cccc(F)c4)[nH]n3)ncnc2c1	–	-28.4%	–
N#Cc1ccc(Oc2ccc3c(c2)COB3O)cc1	–	-0.632% and -20.3%	–
CC(C)CN(C[C@@H](O)[C@H](Cc1ccccc1)NC(=O)O[C@H]1CO[C@H]2OCC[C@H]21)S(=O)(=O)c1ccc(N)cc1	–	–	inactive
COc1cc2c(cc1OC)CC(=O)N(CCCN(C)C[C@H]1Cc3cc(OC)c(OC)cc31)CC2	–	-18.8%	–
OC[C@H]1O[C@@H](OCCc2ccc(O)cc2)[C@H](O)[C@@H](O)[C@H]1O	–	2.07%	–

Tested on: MCC-13
Test: qHTS assay to identify novel small-molecules to repurpose for Merkel cell carcinoma treatment (AID 1296009)
Conditions: MCC and control cell lines, CellTiter-Glo viability, 72 h; series mostly up to 46 µM
Method in brief: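 qHTS format: cells treated with library compounds in DMSO across 8 (NPC) or 11 (MIPE) concentrations. Readout after 72 hr at 37 degree celsius was CellTiter-Glo luminescence.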

Structure (SMILES)	Potency
NC[C@H]1O[C@H](O[C@@H]2[C@@H](O)[C@@H](O[C@H]3O[C@H](CO)[C@@H](O)[C@H](N)[C@@H]3O)[C@H](N)C[C@@H]2N)[C@H](O)[C@@H](O)[C@H]1O	inactive
CCc1cccc(CC)c1NC(=O)N1Cc2[nH]nc(NC(=O)c3ccc(N4CCN(C)CC4)cc3)c2C1	inactive
CC(=O)O[C@]1(C(C)=O)CC[C@H]2[C@@H]3C=C(Cl)C4=CC(=O)[C@@H]5C[C@H]5[C@]4(C)[C@@H]3CC[C@@]21C	inactive
CON(C)C(=O)N1N=C(c2cc(F)ccc2F)S[C@]1(CCCN)c1ccccc1	9.3 nM (active)
OC[C@H]1O[C@@H](O[C@H]2[C@@H](O)[C@@](O)(CO)O[C@@H]2CO)[C@H](O)[C@@H](O)[C@@H]1O	inactive
COc1cc(F)c(C(C)C)cc1-c1ccc(C(F)(F)F)cc1CN1C(=O)O[C@H](c2cc(C(F)(F)F)cc(C(F)(F)F)c2)[C@@H]1C	inactive
CCCC1OC2C[C@@H]3[C@H]4CCC5=CC(=O)C=C[C@]5(C)[C@H]4C(O)C[C@]3(C)[C@]2(C(=O)CO)O1 (some centres undefined)	inactive
COc1cc(CNC(=O)CCCCC=CC(C)C)ccc1O	inactive
C#CCN(C)CC1=Cc2ccccc2Oc2ccccc21	inactive
O=c1[nH]c(=O)n([C@H]2C[C@@H](O)[C@@H](CO)O2)cc1I	inactive
CNC(=O)[C@H](CC1=CN=C2C=CCC=C12)NC(=O)[C@@H](CC(=O)NO)CC(C)C	inactive
Cc1c(C(=O)Nc2ccc(N3C[C@@H](C)O[C@@H](C)C3)nc2)cccc1-c1ccc(OC(F)(F)F)cc1	inactive
CC(C)(C)c1[nH]cnc1C=c1[nH]c(=O)c(=Cc2ccccc2)[nH]c1=O	7.6 nM (active)
Nc1ncnc2c1c(-c1cccc(OCc3ccccc3)c1)cn2C1CC(CN2CCC2)C1 (centres undefined)	inactive
Cc1cc(C(C)Nc2ccccc2)c2nc(N3CCOCC3)cc(=O)n2c1 (centres undefined)	inactive
CSc1cccc(Nc2ncc3cc(-c4c(Cl)cccc4Cl)c(=O)n(C)c3n2)c1	inactive
CO[C@H]1/C=C\O[C@@]2(C)Oc3c(C)c(O)c4c(O)c(c5c(nc6cc(C)ccn65)c4c3C2=O)NC(=O)C(C)=CC=C[C@H](C)[C@H](O)[C@@H](C)[C@@H](O)[C@@H](C)[C@H](OC(C)=O)[C@H]1C	inactive
CN1CCN(c2cccc(Nc3nc4c(-c5ccc(S(C)(=O)=O)cc5)cccn4n3)c2)CC1	inactive
CN(C(Cc1ccc(OS(=O)(=O)c2cccc3cnccc23)cc1)C(=O)N1CCN(c2ccccc2)CC1)S(=O)(=O)c1cccc2cnccc12 (centres undefined)	inactive
CCC(=O)OCC(=O)[C@@]1(OC(=O)CC)[C@@H](C)C[C@@H]2[C@H]3CCC4=CC(=O)C=C[C@]4(C)[C@@]3(F)[C@@H](O)C[C@@]21C	inactive

Structure (SMILES)	Potency
CC(C)C[C@@H](N)[C@H](O)C(=O)N[C@H](C(=O)N[C@H](C(=O)N[C@@H](CC(=O)O)C(=O)O)C(C)C)C(C)C	inactive
CN(C)N=Nc1nc[nH]c1C(N)=O	inactive
C[C@@H](O[C@H]1OCCN(Cc2n[nH]c(=O)[nH]2)[C@@H]1c1ccc(F)cc1)c1cc(C(F)(F)F)cc(C(F)(F)F)c1	inactive
CC(C)(C)c1nc(-c2cccc(NS(=O)(=O)c3c(F)cccc3F)c2F)c(-c2ccnc(N)n2)s1	inactive
CNC(=O)c1cc(COc2nnc(Nc3ccc(Cl)cc3)c3ccoc23)ccn1	inactive
CCNC(=O)CCCC=CC[C@@H]1[C@H](C=CC(O)CCc2ccccc2)[C@@H](O)C[C@@H]1O (some centres undefined)	inactive
Cc1nc(NC(=O)N2CCC[C@@H]2C(N)=O)sc1-c1csc(C(C)(C)C)n1	inactive
O[C@@H](COc1cccc2ncccc12)CN1CCN(C2c3ccccc3[C@@H]3[C@H](c4ccccc42)C3(F)F)CC1 (some centres undefined)	inactive
CC(C)[C@H](O)C(=O)N[C@@H](C)C(=O)N[C@@H]1C(=O)N(C)CCc2ccccc21	inactive
N#CC1(c2cccc(C(=O)Nc3cc(Oc4ccc5nc(NC(=O)C6CC6)sc5n4)ccc3F)c2Cl)CC1	16600 nM (active)
CN1CC(=O)NC1=NC(=O)Nc1cccc(Cl)c1	inactive
CCCCCOC(=O)Nc1nc(=O)n([C@@H]2O[C@H](C)[C@@H](O)C2O)cc1F (some centres undefined)	inactive
O=C1Nc2ccc(I)cc2C1=Cc1cc(Br)c(O)c(Br)c1	inactive
O=S(=O)(O)c1ccc2cc(N=Nc3cc(S(=O)(=O)O)c4cccnc4c3O)ccc2c1	inactive
CCN(CCO)CCCOc1ccc2c(Nc3cc(CC(=O)Nc4cccc(F)c4)[nH]n3)ncnc2c1	inactive
N#Cc1ccc(Oc2ccc3c(c2)COB3O)cc1	inactive
CC(C)CN(C[C@@H](O)[C@H](Cc1ccccc1)NC(=O)O[C@H]1CO[C@H]2OCC[C@H]21)S(=O)(=O)c1ccc(N)cc1	inactive
COc1cc2c(cc1OC)CC(=O)N(CCCN(C)C[C@H]1Cc3cc(OC)c(OC)cc31)CC2	inactive
OC[C@H]1O[C@@H](OCCc2ccc(O)cc2)[C@H](O)[C@@H](O)[C@H]1O	inactive
